Data on eight compounds can be found in PubChem BioAssay (NCI).

Some test systems named below: SK-MEL-2 melanoma; EKVX NSCLC; SN12C renal; UO-31 renal; TK-10 renal; ACHN renal; CAKI-1 renal; A498 renal; CCRF-CEM leukemia; MOLT-4 leukemia; RPMI-8226 leukemia; OVCAR-8 ovarian; OVCAR-5 ovarian; OVCAR-4 ovarian; SK-OV-3 ovarian; IGROV1 ovarian; OVCAR-3 ovarian; HS 578T breast; NCI/ADR-RES ovarian; SR leukemia.
What all share (experiment): NCI-60 one-dose screen, 48 h (100 = growth as untreated, 0 = no growth, -100 = all killed)
Common to all, as to conditions: 10 µM unless noted

SMILES strings stand for the structures. Compounds without any hit were thinned out: in the full panel of roughly 83,000, 20% have a hit.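 96-well plates, one dose, 48 hours. Percent growth reported; active if below 10.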 A number with no mark means an inactive call. Activity calls are given as the source filed them.

Turning to `Cc1ccccc1NC(=O)CN(C)C`, the growth is 84.8% in the assay with SK-MEL-2 melanoma; 108% in the assay with EKVX NSCLC; 97% in the assay on SN12C renal; 81.2% with UO-31 renal; 86.8% in the assay with TK-10 renal; 99.6% in the assay on ACHN renal. Besides, the growth was 103% with CAKI-1 renal; 83.8% in the assay on A498 renal; 107% in the assay with CCRF-CEM leukemia; 94.2% in the assay on MOLT-4 leukemia; 111% with RPMI-8226 leukemia; 108% in the assay with OVCAR-8 ovarian. The growth in the assay on OVCAR-5 ovarian is 95.8%; in the assay with OVCAR-4 ovarian, 118%; with SK-OV-3 ovarian, 101%; with IGROV1 ovarian, 96%; with OVCAR-3 ovarian, 113%; in the assay on HS 578T breast it was 113%. Further, the growth with NCI/ADR-RES ovarian was 101%.
Turning to `Cn1ccnc1C(=O)/C=C/c1ccc(C(=O)Nc2ccc(S(F)(F)(F)(F)F)cc2)cc1`, the growth with SK-MEL-2 melanoma was 62.7%; in the assay with EKVX NSCLC, 26.3%; in the assay with SN12C renal, 7.07% (active); in the assay on UO-31 renal, 28.5%; with TK-10 renal it was 48.8%; in the assay with ACHN renal it was 42.5%. Also, the growth with CAKI-1 renal was 23.9%; with A498 renal, 38.4%; with CCRF-CEM leukemia it was 3.4% (active); with MOLT-4 leukemia, -5.05% (active); in the assay with SR leukemia it was 1.8% (active); in the assay on OVCAR-8 ovarian it was 9.86% (active). Moreover, the growth with OVCAR-5 ovarian is 10.2%; in the assay with OVCAR-4 ovarian, 33.5%; with SK-OV-3 ovarian it was 61.2%; with IGROV1 ovarian it was 22.3%; in the assay with OVCAR-3 ovarian, 2.9% (active); in the assay with HS 578T breast it was 23.5%. Also, the growth in the assay with NCI/ADR-RES ovarian is 5.47% (active).
With `CN(C)CCC(O)(Cc1ccccc1)c1ccccc1` (stereo unspecified), the growth with SK-MEL-2 melanoma is 100%; in the assay on EKVX NSCLC it was 99.5%; with SN12C renal, 105%; in the assay on UO-31 renal, 87.8%; in the assay on TK-10 renal, 93.8%; in the assay on ACHN renal, 101%. Moreover, the growth was 83.6% in the assay on CAKI-1 renal; 185% in the assay on A498 renal; 112% in the assay on CCRF-CEM leukemia; 102% in the assay on MOLT-4 leukemia; 102% in the assay on SR leukemia; 105% in the assay on OVCAR-8 ovarian. Moreover, the growth is 103% in the assay on OVCAR-5 ovarian; 110% with OVCAR-4 ovarian; 99.6% in the assay with SK-OV-3 ovarian; 113% with IGROV1 ovarian; 99.8% in the assay with HS 578T breast; 109% in the assay on NCI/ADR-RES ovarian.
As to `CN1CCN(C(=O)[C@@]2(C)CC[C@]3(C)CC[C@]4(C)C(=CC[C@@H]5[C@@]6(C)C/C(=C/c7ccncc7)C(=O)C(C)(C)[C@@H]6CC[C@]54C)[C@@H]3C2)CC1`, the growth with SK-MEL-2 melanoma was 85.1%; in the assay with EKVX NSCLC, 62.7%; with SN12C renal it was 46.2%; with UO-31 renal, 44.3%; with TK-10 renal it was 75.5%; with ACHN renal, 67.4%. The growth in the assay on CAKI-1 renal is 46.3%; in the assay on A498 renal it was 79.9%; in the assay with CCRF-CEM leukemia, 6.69% (active); with MOLT-4 leukemia it was 2.16% (active); with RPMI-8226 leukemia, 12.8%; in the assay on OVCAR-8 ovarian it was 50.9%. The growth in the assay on OVCAR-5 ovarian is 88.2%; in the assay with OVCAR-4 ovarian, 37.9%; in the assay with SK-OV-3 ovarian it was 55.2%; in the assay with IGROV1 ovarian, 56.7%; in the assay on OVCAR-3 ovarian, 50.7%; in the assay on HS 578T breast, 54%. In the assay on NCI/ADR-RES ovarian, the growth was 62.1%.
Take `CCO/C=N/C1=C(C#N)C(c2ccc(OC)cc2)c2c(c3ccccc3n(C)c2=O)O1` (stereo unspecified): the growth with SK-MEL-2 melanoma is 108%; in the assay on EKVX NSCLC it was 101%; with SN12C renal, 98.9%; with UO-31 renal, 72.8%; in the assay on TK-10 renal, 112%; in the assay with ACHN renal it was 100%. In addition, the growth in the assay on CAKI-1 renal is 89.6%; in the assay on A498 renal, 111%; in the assay with CCRF-CEM leukemia, 100%; in the assay with MOLT-4 leukemia, 103%; in the assay with RPMI-8226 leukemia it was 102%; in the assay with OVCAR-8 ovarian it was 104%. Further, the growth is 100% in the assay on OVCAR-5 ovarian; 98.8% in the assay on OVCAR-4 ovarian; 99.9% in the assay on SK-OV-3 ovarian; 101% with IGROV1 ovarian; 114% in the assay on OVCAR-3 ovarian; 107% in the assay with HS 578T breast. The growth with NCI/ADR-RES ovarian was 108%.
As to `CC[C@@H](C[C@H](CCO)c1ccccc1)c1cc2ccccc2o1`, the growth in the assay with SK-MEL-2 melanoma was 81.3%; in the assay with EKVX NSCLC, 103%; in the assay with SN12C renal it was 95.8%; in the assay on UO-31 renal it was 88.8%; in the assay with TK-10 renal it was 98.8%; with ACHN renal it was 99.1%. Also, the growth is 77.4% in the assay on CAKI-1 renal; 104% with A498 renal; 90.7% with CCRF-CEM leukemia; 79.9% with MOLT-4 leukemia; 90.8% in the assay with RPMI-8226 leukemia; 91% with OVCAR-8 ovarian. The growth in the assay with OVCAR-5 ovarian was 96.7%; in the assay with OVCAR-4 ovarian, 85.3%; in the assay with SK-OV-3 ovarian, 93.9%; in the assay with IGROV1 ovarian, 97.8%; in the assay with OVCAR-3 ovarian it was 95.7%; in the assay with HS 578T breast, 93%. The growth in the assay with NCI/ADR-RES ovarian was 93.1%.
Take `CS(=O)(=O)c1ccc(N/N=C/c2c(-c3ccc(S(C)(=O)=O)cc3)[nH]c3ccc(F)cc23)cc1`: the growth with SK-MEL-2 melanoma is 3.8% (active); in the assay with EKVX NSCLC, 64.2%; with SN12C renal, 36.2%; in the assay with UO-31 renal, 53.8%; in the assay on TK-10 renal, 35.2%; in the assay with ACHN renal, 48.2%. Further, the growth in the assay on CAKI-1 renal was 57.5%; in the assay with A498 renal it was 25.9%; with CCRF-CEM leukemia, 4.8% (active); in the assay on MOLT-4 leukemia, -1.41% (active); in the assay on RPMI-8226 leukemia, -41.7% (active); with OVCAR-8 ovarian, 26.1%. The growth in the assay with OVCAR-5 ovarian is 75.1%; with OVCAR-4 ovarian, 40.2%; with SK-OV-3 ovarian, 54.6%; with IGROV1 ovarian it was 35.4%; with OVCAR-3 ovarian, 41.7%; in the assay on HS 578T breast, 5.71% (active). In the assay on NCI/ADR-RES ovarian, the growth is 91.5%.
In the case of `COC(=O)/C(=C\c1ccc(OC)cc1)C(=O)N1c2ccccc2Sc2ccccc21`, the growth was 35.5% in the assay on SK-MEL-2 melanoma; 59.3% in the assay on EKVX NSCLC; 71.1% in the assay on SN12C renal; 52.6% in the assay with UO-31 renal; 92.9% in the assay on TK-10 renal; 58.3% in the assay on ACHN renal. Also, the growth in the assay with CAKI-1 renal is 29.4%; in the assay on A498 renal it was 7.6% (active); with CCRF-CEM leukemia, 43.1%; with MOLT-4 leukemia, 34.5%; in the assay with RPMI-8226 leukemia, 54.4%; with OVCAR-8 ovarian, 64.4%. The growth with OVCAR-5 ovarian is 75.1%; in the assay on OVCAR-4 ovarian, 89.3%; in the assay with SK-OV-3 ovarian, 91.7%; in the assay with IGROV1 ovarian, 43.6%; in the assay with OVCAR-3 ovarian it was 24.5%; in the assay with HS 578T breast, 56.1%. Further, the growth in the assay with NCI/ADR-RES ovarian was 16.4%.
